Most compounds without a hit are left out; they make up all but 11% or so of the library.
ALDH1A1 inh – blocks purified human ALDH1A1 activity. P00352. Purified ALDH1A1, NADH fluorescence, propionaldehyde substrate. Potency, µM (titrated, usually from 75.3 µM), without a hit: at the top dose activity, negative = inhibition, hits mostly inhibitors. 7.3% of 220,000 active. AID 1030; active = well fitted inhibition curve with a large enough effect, not every such curve was filed as active; inconclusive = small, poorly fitted or top-dose-only effect, or another doubt; inactive = no such curve, though single readings can be large or run the other way;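 also: potency is read from the fitted curve at half-maximal effect; plate controls were no enzyme wells and a reference inhibitor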
PNC inhibitor – inhibitors of perinucleolar compartment assembly; PC3M PTB-GFP, PNC prevalence imaging, 16 h; hits give low values; activity change (PNC), negative = inhibition, % at 10 µM; 3.1% of 140,000 active;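 active = readout at or below -70, meaning at least 70% loss of cells showing the perinucleolar compartment, a nuclear body marking cancer cells; inconclusive = readout between -30 and a set limit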;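 also: plate controls were DMSO wells for no effect and camptothecin positive control wells for full effect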
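Read-out is percentage of cells bearing a perinucleolar compartment, from automated 20x imaging of fixed, Hoechst-stained PC3M PTB-GFP cells. Cells were seeded 4 h, then exposed 16 h to compound (23 nl of library stock) in duplicate plates.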
GoLoco inh red – RGS12 GoLoco-Gai1 interaction inhibition | P63096 | Gai1:RGS12 GoLoco peptide FP, rhodamine, 10 min | Potency, µM (doses to about 61.6 µM), inactives show at the top dose activity, negative = inhibition, hits mostly inhibitors | 0.44% of 230,000 active | AID 880; active = well fitted inhibition curve with a large enough effect, not every such curve was filed as active; inactive = no such curve, though single readings can be large or run the other way; also: potency is read from the fitted curve at half-maximal effect; % is scaled to controls: 0 for no effect and ±100 for the full control effect; nearly all actives have a fitted effect of over 30% in size
Target sequence (P63096 whole entry, looked up): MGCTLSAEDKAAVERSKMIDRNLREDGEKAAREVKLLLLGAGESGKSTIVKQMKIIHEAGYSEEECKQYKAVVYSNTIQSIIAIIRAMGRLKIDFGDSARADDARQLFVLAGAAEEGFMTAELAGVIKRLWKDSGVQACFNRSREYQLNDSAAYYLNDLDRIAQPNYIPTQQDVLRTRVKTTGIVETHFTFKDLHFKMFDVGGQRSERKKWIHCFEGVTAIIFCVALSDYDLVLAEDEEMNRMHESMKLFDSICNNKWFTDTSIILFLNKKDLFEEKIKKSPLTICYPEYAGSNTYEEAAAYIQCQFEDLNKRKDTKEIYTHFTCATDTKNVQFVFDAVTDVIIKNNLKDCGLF
HPGD block – blocks human HPGD enzyme activity. purified HPGD, NADH fluorescence kinetic, PGE2 substrate. Potency, µM, for inactives: top-dose activity change, negative = inhibition, actives largely listed as inhibitors. 4.3% of 150,000 active. AID 894; active = well fitted inhibition curve with a large enough effect, not every such curve was filed as active; inconclusive = small, poorly fitted or top-dose-only effect, or another doubt; inactive = no such curve, though single readings can be large or run the other way; also: potency is read from the fitted curve at half-maximal effect; % is scaled to controls: 0 for no effect and ±100 for the full control effect
Target sequence (P15428 whole entry, looked up): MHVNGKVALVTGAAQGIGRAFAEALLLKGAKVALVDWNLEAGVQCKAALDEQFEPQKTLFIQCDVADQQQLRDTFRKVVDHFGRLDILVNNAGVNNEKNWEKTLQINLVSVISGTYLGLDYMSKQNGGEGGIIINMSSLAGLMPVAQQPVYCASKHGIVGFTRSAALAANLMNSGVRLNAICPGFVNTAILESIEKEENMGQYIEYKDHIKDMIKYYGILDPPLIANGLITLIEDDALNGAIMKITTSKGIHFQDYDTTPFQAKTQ
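20 nM HPGD preincubated 15 min at room temperature with compound in 50 mM Tris-HCl pH 8, 0.01% Tween 20. Started with 1 mM NAD+ and 30 uM prostaglandin E2; NADH fluorescence (360/450 nm) read 5 times over 30-s intervals, last minus first.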
HttQ103 aggreg – mutant huntingtin aggregation inhibition; PC12 HttQ103-GFP aggregates, Acumen cytometry, 40 h; Potency, µM (doses to about 46.1 µM), for the others: at the highest dose activity change, negative = inhibition, most hits filed as inhibitors; 1.1% of 220,000 active; also: potency is read from the fitted curve at half-maximal effect; % is scaled to controls: 0 for no effect and ±100 for the full control effect; nearly all actives have a fitted effect of over 60% in size
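Ecdysone-promoter PC12 model expressing HTT exon 1 Q103 fused to GFP, induced by tebufenozide at 100 nM final. Compounds titrated; aggregates sized 1–25 µm scored on a 488 nm laser cytometer.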
HTT cytoprotect – cytoprotection in Huntington HTT-Q103 PC12 cell model. PC12 HTT-Q103 induced, cytoprotection, ATP luminescence, 40 h. Potency, µM (top dose mostly 56.4 µM), for inactives: cytoprotection (ATP increase), actives largely listed as activators. 0.14% of 230,000 active; also: potency is read from the fitted curve at half-maximal effect; % of control where 0% means no effect; nearly all actives have a fitted effect of over 45% in size
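Cells were plated at 1500 per well in phenol red-free DMEM with 5% equine and 5% calf serum. Tebufenozide (100 nM final) and compounds were added, then ATPlite reagent, and luminescence was read.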
Numbers without * were called inactive; ? = inconclusive; . = not tested or not shown; [ ] = remark or other dose. Unless noted, calls follow the shape of the dose curve; as a rule, active = well fitted curve in the direction sought with a large enough effect; inconclusive = small, poorly fitted or top-dose-only effect, or another doubt; inactive = no such curve, though single readings can be large; an effect the other way counts as inactive or inconclusive.

SMILES	ALDH1A1 inh	PNC inhibitor	GoLoco inh red	HPGD block	HttQ103 aggreg	HTT cytoprotect
O=C(NN=C1CCCC1)c1sc2ccccc2c1Cl	16µM*	.	-5%	.	-25%	-52%
CC1(C)CC(=O)C(C=NCCN2CCN(C(=O)c3ccccc3)CC2)=C(O)C1	-38%	-22	-3%	-10%	-3%[9.22 µM]	10%
S=C(Nc1ccc2c(c1)Cc1ccccc1-2)Nc1ccc2c(c1)Cc1ccccc1-2	2%[13.5 µM]	.	0%[14.2 µM]	-6%	.	12%[10 µM]
Cc1ccc(NCC(=O)c2ccc([N+](=O)[O-])cc2)cc1	7.9µM*	.	4%	.	-14%	13%
CCN(CC)S(=O)(=O)c1ccc(/C=C/C(=O)Nc2ccc(N3CCOCC3)cc2)cc1	.	.	2%	.	11%[9.22 µM]	5%[10 µM]
CCN1C(=O)/C(=C/N2CC(C)CC(C)C2)SC1=S (configuration not stated)	?	-89*	-6%	-6%	5%[9.22 µM]	-24%
O=C1C=C(NCCN2CCOCC2)C(=O)c2cnccc21	-8%	-82*	9%	-16%	?	.
COc1ccc(CCNC(=O)CCc2ccc(S(=O)(=O)NCC(C)C)cc2)cc1	-10%	?	3%	-3%	-4%	.
C#CCCCO/N=C1/[C@H]2O[C@@H]2[C@@H](O)[C@H]2[C@H]1CCn1c(=O)n(Cc3cc4c(cc3Cl)OCO4)c(=O)n12	-2%[13.5 µM]	.	.	.	.	-11%[10 µM]
CCCC(=O)N1CCN(c2ccc([N+](=O)[O-])c(NC(C)c3ccccc3)c2)CC1 (configuration not stated)	?	96	-10%	-27%	?	-50%
CCc1nc2ccccc2n1CC(C)C(=O)O (configuration not stated)	5%	-100*	-8%	-12%	-10%	-8%[10 µM]
COc1ccc(-c2[nH]ncc2CN2CCC(C(=O)c3ccc(F)cc3)CC2)cc1	-3%	.	-2%	.	3%[9.22 µM]	12%[10 µM]
Nc1cc(OC(=O)c2ccco2)nn1S(=O)(=O)c1ccc(F)cc1	14µM*	17	.	.	9%	-38%
C=CCNC(=S)Nc1sc2c(c1C(N)=O)CCCC2	.	.	3%	.	0%[9.22 µM]	4%[10 µM]
CCn1c(C)nc2cc(C(=O)NNC(=S)Nc3ccc(Cl)cc3Cl)ccc21	3.5µM*	0	62%	?	5%	9%[10 µM]
COc1ccc(COc2ccccc2C(=O)NCc2ccccc2)cc1F	?	16	3%	16µM*	?	21%[10 µM]
COc1ccc(NC(=S)N(CCCN2CCOCC2)Cc2cn(C)c3ccccc23)cc1OC	-4%	14	6%	-8%	-27%	-25%[10 µM]
CC(=O)c1cccc(N2Cc3ccccc3C2=NC(=O)CCl)c1	3.5µM*	.	8%	.	21%	-6%
CN(C)CCCn1c(SCC(=O)Nc2sc3c(c2C#N)CCCC3)nnc1-c1ccncc1	7.1µM*	28	-10%	6%	32%	3%
O=c1oc2cc(O)ccc2cc1-c1ccc2c(c1)OCCO2	?	.	4%	?	.	-237%
COc1cc(NC(=O)COC(=O)CNC(=O)c2ccc(C)cc2)c(C)cc1[N+](=O)[O-]	-8%	20	-10%	-18%	6%	5%[10 µM]
CC(C)[C@@H](OCc1ccccc1)[C@H](C)CO/N=C1/[C@H]2OC2[C@@H](O)[C@H]2[C@H]1CCn1c(=O)n(-c3ccccc3)c(=O)n12 (some centres not stated)	-11%[13.5 µM]	.	.	.	.	29%[10 µM]
COCCCNC(=O)C1CCC(CNS(=O)(=O)c2ccc(C)cc2)CC1 (configuration not stated)	11µM*	.	-6%	.	-3%	-13%[10 µM]
NC(=O)CSc1cn(Cc2ccc(F)cc2)c2ccccc12	-4%	.	38%	.	17%	.
Cc1ccc2cc(CCNC(=O)c3ccc(Br)o3)c(=O)[nH]c2c1	?	37	3%	28µM*	10%	-19%
SMILES	ALDH1A1 inh	PNC inhibitor	GoLoco inh red	HPGD block	HttQ103 aggreg	HTT cytoprotect
C=CCC(O)c1ccccc1 (configuration not stated)	8%	.	-2%	-7%	.	?
CCC(C)c1ccc(NC(=O)CN(C)CC(=O)Nc2cccc(OC)c2)cc1 (configuration not stated)	?	.	0%	.	-12%	-47%
CC(C)(C)OC(=O)N[C@@H](Cc1ccccc1)c1nnc(S(=O)(=O)Cc2cccc(F)c2)o1	?	-107*	-16%	4µM*	?	7%[0.074 µM]
Cc1ccccc1-n1cc[nH]c1=S	?	.	2%	.	2%	-17%
Cc1cc(-c2nn3c(-c4ccccc4)nnc3s2)c2ccccc2n1	8.9µM*	?	4%	14µM*	1%	7%[0.074 µM]
COc1ccc2c(CC(=O)N3CCN(S(=O)(=O)c4cccs4)CC3)coc2c1	2.8µM*	10	-18%	-5%	-13%	29%[10 µM]
C=CCn1c(C(c2ccccc2)c2ccccc2)n[nH]c1=S	6%	-3	-1%	25µM*	0%	-3%[10 µM]
Nc1nonc1-c1noc(-c2ccccc2)n1	4%	-100*	-7%	-8%	-22%	-1%[10 µM]
Cc1ccc(OC(=O)c2sc(Cl)nc2C)cc1C	20µM*	1	2%	-18%	-30%	18%[10 µM]
CS(=O)(=O)N(Cc1ccccc1)c1ccc(C(=O)Nc2cccnc2)cc1	15%	-100*	3%	-15%	-11%	-6%[10 µM]
COc1cccc(CC2(CO)CCN(CC3=CC[C@H]4C[C@@H]3C4(C)C)CC2)c1	4%	.	11%	.	25%[9.22 µM]	10%[10 µM]
CC1(C)CC(N2CCN(c3ccccc3)CC2)=CC(=[N+]2CCCC2)C1	4%	15	.	.	4µM*	-36%[10 µM]
C=CCC(C)(NCc1ccccc1)C(=O)OCC (configuration not stated)	-8%	.	6%	-5%	.	18%
COc1ccc(C(=O)c2c(C)c3ccccc3n2CC(O)CNC(C)C)cc1 (configuration not stated)	?	49	13%	-10%	22µM*	.
Cc1cccc(C)c1NC(=S)NC(=O)CCc1ccccc1	?	-6	9%	-12%	-7%	2%
CCOc1nc(SCCOc2ccc(C)cc2)nc(N(C)C)n1	-2%	-16	-10%	-22%	2%	-9%[10 µM]
O=C(COC(=O)Cc1cn2ccsc2n1)NC12CC3CC(CC(C3)C1)C2	-6%	-14	3%	0%	15%	15%[10 µM]
COc1ccc(S(=O)(=O)N(CC(=O)Nc2ccc(S(=O)(=O)N3CCOCC3)cc2)c2ccccc2)cc1	?	3	-1%	3.5µM*	-20%	3%[10 µM]
CC1=CN2C(=NC(=O)CC2(C)C(=O)N(CC(=O)NC2CCCC2)c2ccccc2C)C=C1 (configuration not stated)	?	-100*	1%	?	8%	-7%[10 µM]
COC(=O)C(N)CS (configuration not stated)	?	.	-43%	25µM*	.	?
Nc1nc(N)c(N=Nc2ccc(C(=O)O)c(O)c2)c(N)n1	-7%[13.5 µM]	.	-39%[14.2 µM]	?	.	-33%[10 µM]
COc1ccc(CNC(=O)c2cnc(C)cn2)cc1	?	22	-29%	25µM*	5%	-1%
